Test results taken from the supplement of paper PMC8728848.
Many of the other results were omitted from the sample, so the strongest signals are more common in it than they were.

B1: CLEC7A (Homo sapiens), Q9BXN2 (protein)
chain: MEYHPDLENLDEDGYTQLHFDSQSNTRIAVVSEKGSCAASPPWRLIAVILGILCLVILVIAVVLGTMAIWRSNSGSNTLENGYFLSRNKENHSQPTQSSLEDSVTPTKAVKTTGVLSSPCPPNWIIYEKSCYLFSMSLNSWDGSKRQCWQLGSNLLKIDSSNELGFIVKQVSSQPDNSFWIGLSRPQTEVPWLWEDGSTFSSNLFQIRTTATQENPSPNCVWIHVSVIYDQLCSVPSYSICEKKFSM
B2: Crocus Lectin (Crocus vernus), Q9FVA1 (protein)
chain: MAKSLVLSSLLLALLLAAPLASLADNNVLLTGDVLHTDNQLSFESAAFVMQGDCNLVLYNEAGGFQSNTHGRGVGCTLRLNNFGQLEIHSANSNTPVWVSLRNGIPVRGDYAAVLGPDQHVTIYGPAIWSTPAPNRHERGATVSNIPRVRNVLFSSQVMSDNAQLATRDYSLVMRDDCNLALTKGSKTNIVWESGTSGRGQHCFMRLGHTGLIEISDDRLNTVWRSNTVGQEGDYVLILQINGQAVVYGPAVWSTASPARGGASAAL

Assays:
Assay in all cases: glycan array binding signal (z-score within array); higher = stronger binding
Conditions in all cases: glycan notation: IUPAC condensed, linker removed
[1] = target: Fuc(a1-2)Gal(b1-3)GalNAc(b1-3)Gal(a1-4)Gal(b1-4)Glc
How it was run: (§1)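 From the Consortium for Functional Glycomics database, 3228 arrays were curated, keeping only those whose protein sequence was available. Binding is given as a within-array Z-score averaged across arrays sharing a protein sequence and across linkers. Negative Z-scores can be read as non-binding.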

Fuc(a1-2)Gal(b1-4)GlcNAc = target: Fuc(a1-2)Gal(b1-4)GlcNAc
How it was run: as §1

[2] = target: Fuc(a1-3)[Gal(b1-4)]GlcNAc(b1-4)Gal(b1-4)[Fuc(a1-3)]GlcNAc(b1-4)Gal(b1-4)[Fuc(a1-3)]GlcNAc
How it was run: as §1

[3] = target: Fuc(a1-3)[GalNAc(b1-4)]GlcNAc
How it was run: as §1

[4] = target: Gal(b1-4)GlcNAc(b1-3)Gal(b1-4)Glc
How it was run: as §1

Gal3S(b1-4)GlcNAc6S = target: Gal3S(b1-4)GlcNAc6S
How it was run: as §1

Gal3S6S(b1-4)GlcNAc6S = target: Gal3S6S(b1-4)GlcNAc6S
How it was run: as §1

[5] = target: GalNAc(b1-3)Gal(a1-4)Gal(b1-4)GlcNAc
How it was run: as §1

GlcNAc(b1-3)GalNAc = target: GlcNAc(b1-3)GalNAc
How it was run: as §1

[6] = target: GlcNAc(b1-4)GlcNAc(b1-4)GlcNAc(b1-4)GlcNAc(b1-4)GlcNAc
How it was run: as §1

Kdn(a2-3)Gal(b1-4)GlcNAc = target: Kdn(a2-3)Gal(b1-4)GlcNAc
How it was run: as §1

[7] = target: Man(a1-3)[Man(a1-6)]Man(a1-6)[Man(a1-2)Man(a1-3)]Man(b1-4)GlcNAc(b1-4)GlcNAc
How it was run: as §1

[8] = target: Neu5Ac(a2-3)Gal(b1-4)GlcNAc6S
How it was run: as §1

[9] = target: Neu5Ac(a2-6)Gal(b1-4)GlcNAc6S
How it was run: as §1

[10] = target: Neu5Ac(a2-8)Neu5Ac(a2-8)Neu5Ac
How it was run: as §1

[11] = target: Neu5Ac(a2-8)Neu5Ac(a2-8)Neu5Ac(a2-3)Gal(b1-4)Glc
How it was run: as §1

[12] = target: Fuc(a1-2)Gal(b1-4)GlcNAc(b1-3)Gal(b1-4)GlcNAc(b1-3)Gal(b1-4)GlcNAc
How it was run: as §1

[13] = target: Fuc(a1-2)[GalNAc(a1-3)]Gal(b1-4)[Fuc(a1-3)]GlcNAc
How it was run: as §1

[14] = target: Fuc(a1-3)[Gal3S(b1-4)]GlcNAc
How it was run: as §1

Fuc(b1-3)GlcNAc = target: Fuc(b1-3)GlcNAc
How it was run: as §1

Gal(a1-3)Gal = target: Gal(a1-3)Gal
How it was run: as §1

Gal(b1-3)Gal = target: Gal(b1-3)Gal
How it was run: as §1

[15] = target: Gal(b1-4)GalNAc(a1-3)[Fuc(a1-2)]Gal(b1-4)GlcNAc
How it was run: as §1

Gal(b1-4)Glc = target: Gal(b1-4)Glc
How it was run: as §1

Gal(b1-4)Glc6S = target: Gal(b1-4)Glc6S
How it was run: as §1

GlcA(b1-3)Gal = target: GlcA(b1-3)Gal
How it was run: as §1

[16] = target: GlcNAc(a1-6)Gal(b1-4)GlcNAc
How it was run: as §1

[17] = target: GlcNAc(b1-4)GlcNAc(b1-4)GlcNAc
How it was run: as §1

[18] = target: GlcNAc(b1-4)[GlcNAc(b1-6)]GalNAc
How it was run: as §1

GlcNAc(b1-6)GalNAc = target: GlcNAc(b1-6)GalNAc
How it was run: as §1

[19] = target: Man(a1-2)Man(a1-3)[Man(a1-3)[Man(a1-6)]Man(a1-6)]Man(b1-4)GlcNAc(b1-4)GlcNAc
How it was run: as §1

Man(a1-3)[Man(a1-6)]Man = target: Man(a1-3)[Man(a1-6)]Man
How it was run: as §1

[20] = target: Man(a1-3)[Man(a1-6)]Man(a1-6)[Man(a1-3)]Man(b1-4)GlcNAc(b1-4)GlcNAc
How it was run: as §1

[21] = target: Man(a1-3)[Man(a1-6)]Man(b1-4)GlcNAc(b1-4)GlcNAc
How it was run: as §1

[22] = target: Neu5Ac(a2-3)Gal(b1-3)[Neu5Ac(a2-3)Gal(b1-4)]GlcNAc
How it was run: as §1

[23] = target: Neu5Ac(a2-3)Gal(b1-4)[Fuc(a1-3)]GlcNAc6S
How it was run: as §1

Binder	glycan array binding signal (z-score) [1]	glycan array binding signal (z-score) (Fuc(a1-2)Gal(b1-4)GlcNAc)	glycan array binding signal (z-score) [2]	glycan array binding signal (z-score) [3]	glycan array binding signal (z-score) [4]	glycan array binding signal (z-score) (Gal3S(b1-4)GlcNAc6S)	glycan array binding signal (z-score) (Gal3S6S(b1-4)GlcNAc6S)	glycan array binding signal (z-score) [5]	glycan array binding signal (z-score) (GlcNAc(b1-3)GalNAc)	glycan array binding signal (z-score) [6]	glycan array binding signal (z-score) (Kdn(a2-3)Gal(b1-4)GlcNAc)	glycan array binding signal (z-score) [7]	glycan array binding signal (z-score) [8]	glycan array binding signal (z-score) [9]	glycan array binding signal (z-score) [10]	glycan array binding signal (z-score) [11]	glycan array binding signal (z-score) [12]	glycan array binding signal (z-score) [13]	glycan array binding signal (z-score) [14]	glycan array binding signal (z-score) (Fuc(b1-3)GlcNAc)	glycan array binding signal (z-score) (Gal(a1-3)Gal)	glycan array binding signal (z-score) (Gal(b1-3)Gal)	glycan array binding signal (z-score) [15]	glycan array binding signal (z-score) (Gal(b1-4)Glc)	glycan array binding signal (z-score) (Gal(b1-4)Glc6S)	glycan array binding signal (z-score) (GlcA(b1-3)Gal)	glycan array binding signal (z-score) [16]	glycan array binding signal (z-score) [17]	glycan array binding signal (z-score) [18]	glycan array binding signal (z-score) (GlcNAc(b1-6)GalNAc)	glycan array binding signal (z-score) [19]	glycan array binding signal (z-score) (Man(a1-3)[Man(a1-6)]Man)	glycan array binding signal (z-score) [20]	glycan array binding signal (z-score) [21]	glycan array binding signal (z-score) [22]	glycan array binding signal (z-score) [23]
B1	0.301	-0.842	0.278	-0.149	0.542	1.21	5.19	0.773	3.29	-0.613	0.64	0.549	-0.22	0.583	4.19	1.53																				
B2	-0.162																-0.146	-0.159	-0.187	-0.163	-0.177	-0.192	-0.195	-0.152	-0.165	-0.179	-0.196	-0.156	-0.187	-0.175	3.76	7.87	7.04	6.62	-0.169	-0.195
